Drawing on PubChem BioAssay (NCI), this text covers growth inhibition for ten compounds.

Assay [1] in a line: NCI Yeast Anticancer Drug Screen. Data for the rad50 strain (AID 155).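 Further: 0% = growth of vehicle-only cultures of the same strain.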 Particulars: S. cerevisiae rad50 strain growth inhibition, stronger effect = higher value. In outline:
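Vehicle-treated cultures provide the reference for the growth inhibition reported for compound-exposed, repair-deficient yeast.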

Assay [2] in a line: NCI Yeast Anticancer Drug Screen. Data for the mec2-1 strain (AID 157). Particulars: S. cerevisiae mec2-1 strain, stronger effect = higher value. In outline:
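Yeast mec2-1 mutant treated with compound. Readout: growth inhibition vs vehicle controls.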

Assay [3] in a line: NCI Yeast Anticancer Drug Screen. Data for the sgs1 mgt1 strain (AID 161).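 Further: 0% = growth of cultures given vehicle only.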 Particulars: S. cerevisiae sgs1 mgt1 strain, stronger effect = higher value. The gist of the method: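 Genetically altered yeast, compound exposure, growth inhibition relative to vehicle.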
Assay [4] is described as follows: NCI Yeast Anticancer Drug Screen. Data for the cln2 rad14 strain (AID 165).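 Further: 0% = growth equal to vehicle treated cultures.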 Conditions: S. cerevisiae cln2 rad14 strain, stronger effect = higher value. The gist of the method: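 cln2 rad14 yeast strain; compound exposure; growth inhibition read vs vehicle controls.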
A short description of assay [5]: NCI Yeast Anticancer Drug Screen. Data for the bub3 strain (AID 167). Particulars: S. cerevisiae bub3 mutant strain, stronger effect = higher value. The gist of the method:
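Mutant yeast screening strain plus compound; vehicle-treated cultures serve as the 0% inhibition reference.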

Assay [6] can be described thus: NCI Yeast Anticancer Drug Screen. Data for the mlh1 rad18 strain (AID 175). Conditions: S. cerevisiae mlh1 rad18 strain growth inhibition, stronger effect = higher value. In outline: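 Yeast w/ defined DNA-repair lesions; compound exposure; growth vs vehicle controls → % inhibition.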
The mark [7] stands for this setting: at 5.0 µM (retest, dose inferred, filed as 0.5).
Setting [8] is: at 50.0 µM (retest, dose inferred, filed as 5.0).

This is part of a sample that, as a whole, favours compounds with a hit. Of some 79,000 tested, about 15% had one in any assay. Values without a mark were called inactive. Activity calls are given as the source filed them. No stated cut-off is given here; in the data, active means growth inhibition above about 70%; inactive means the rest.

Consider `COC(=O)c1cc([N+](=O)[O-])cc([N+](=O)[O-])c1Cl`, for which the growth inhibition in assay [1] (setting [7]) is 99% (active); in assay [1] (setting [8]), 99% (active); in assay [1] (at 50.0 µM), 91.2% (active); in assay [2] (setting [7]), 99% (active); in assay [2] (setting [8]), 99% (active); in assay [2] (at 50.0 µM), 93.2% (active). The growth inhibition was 100% (active) in assay [3] (setting [7]); 99% (active) in assay [3] (setting [8]); 93.7% (active) in assay [3] (at 50.0 µM); 77% (active) in assay [4] (setting [7]); 99% (active) in assay [4] (setting [8]); 92.4% (active) in assay [4] (at 50.0 µM). Moreover, the growth inhibition in assay [5] (setting [7]) was 99% (active); in assay [5] (setting [8]), 99% (active); in assay [5] (at 50.0 µM), 92.8% (active); in assay [6] (setting [7]), 100% (active); in assay [6] (setting [8]) it was 99% (active); in assay [6] (at 50.0 µM) it was 92.2% (active).
`S=C(S)OCN1CCOCC1`: the growth inhibition in assay [1] (setting [7]) is 80% (active); in assay [1] (setting [8]), 32%; in assay [1] (at 50.0 µM), 98.1% (active); in assay [2] (setting [7]), 59%; in assay [2] (setting [8]), 23%; in assay [2] (at 50.0 µM), 98.2% (active). Besides, the growth inhibition in assay [3] (setting [7]) was 70% (active); in assay [3] (setting [8]), 28%; in assay [3] (at 50.0 µM) it was 96.8% (active); in assay [4] (setting [7]), 58%; in assay [4] (setting [8]), 20%; in assay [4] (at 50.0 µM), 97.3% (active). In addition, the growth inhibition was 55% in assay [5] (setting [7]); 27% in assay [5] (setting [8]); 98.8% (active) in assay [5] (at 50.0 µM); 51% in assay [6] (setting [7]); 35% in assay [6] (setting [8]); 98.2% (active) in assay [6] (at 50.0 µM).
In the case of `CC1(C)OCC(COC(c2ccccc2)(c2ccccc2)c2ccccc2)O1` (centres undefined), the growth inhibition was -7% in assay [1] (setting [7]); 14% in assay [1] (setting [8]); 21.1% in assay [1] (at 50.0 µM); -6% in assay [2] (setting [7]); 12% in assay [2] (setting [8]); 4.65% in assay [2] (at 50.0 µM). Further, the growth inhibition was -9% in assay [3] (setting [7]); 2% in assay [3] (setting [8]); -0.5% in assay [3] (at 50.0 µM); -4% in assay [4] (setting [7]); 16% in assay [4] (setting [8]); -33% in assay [4] (at 50.0 µM). Moreover, the growth inhibition in assay [5] (setting [7]) is -2%; in assay [5] (setting [8]), 63%; in assay [5] (at 50.0 µM), 40.2%; in assay [6] (setting [7]) it was -5%; in assay [6] (setting [8]) it was 28%; in assay [6] (at 50.0 µM), 43.6%.
Take `COc1cc([C@@H]2c3cc4c(cc3[C@H](OC3OC5COC(c6ccccc6)OC5C(O)C3O)[C@H]3COC(=O)[C@H]23)OCO4)cc(OC)c1OC` (some centres undefined): the growth inhibition was -4% in assay [1] (setting [7]); 91% (active) in assay [1] (setting [8]); 81.3% (active) in assay [1] (at 50.0 µM); -13% in assay [2] (setting [7]); 77% (active) in assay [2] (setting [8]); 81% (active) in assay [2] (at 50.0 µM). Moreover, the growth inhibition in assay [3] (setting [7]) is 18%; in assay [3] (setting [8]) it was 70% (active); in assay [3] (at 50.0 µM), 76.3% (active); in assay [4] (setting [7]) it was 12%; in assay [4] (setting [8]), 56%; in assay [4] (at 50.0 µM), 63%. Moreover, the growth inhibition is 5% in assay [5] (setting [7]); 82% (active) in assay [5] (setting [8]); 77.5% (active) in assay [5] (at 50.0 µM); -4% in assay [6] (setting [7]); 91% (active) in assay [6] (setting [8]); 81% (active) in assay [6] (at 50.0 µM).
In the case of `Oc1cc(Cl)ccc1Cc1ccc(Cl)cc1O`, the growth inhibition in assay [1] (setting [7]) is 97% (active); in assay [1] (setting [8]) it was 100% (active); in assay [1] (at 50.0 µM), 99.8% (active); in assay [2] (setting [7]) it was 99% (active); in assay [2] (setting [8]), 100% (active); in assay [2] (at 50.0 µM), 99.7% (active). Besides, the growth inhibition in assay [3] (setting [7]) was 98% (active); in assay [3] (setting [8]), 100% (active); in assay [3] (at 50.0 µM), 99.6% (active); in assay [4] (setting [7]), 98% (active); in assay [4] (setting [8]), 94% (active); in assay [4] (at 50.0 µM) it was 99.5% (active). Besides, the growth inhibition is 99% (active) in assay [5] (setting [7]); 100% (active) in assay [5] (setting [8]); 99.6% (active) in assay [5] (at 50.0 µM); 96% (active) in assay [6] (setting [7]); 96% (active) in assay [6] (setting [8]); 99.7% (active) in assay [6] (at 50.0 µM).
In the case of `Cc1ccccc1NC(=O)Cc1csc2[n+]1C(=O)/C(=C/c1ccc([N+](=O)[O-])cc1)S2`, the growth inhibition in assay [1] (setting [7]) was 22%; in assay [1] (setting [8]) it was 28%; in assay [1] (at 50.0 µM), 15.7%; in assay [2] (setting [7]), 29%; in assay [2] (setting [8]), 33%; in assay [2] (at 50.0 µM), -6.7%. Further, the growth inhibition in assay [3] (setting [7]) was -14%; in assay [3] (setting [8]) it was -4%; in assay [3] (at 50.0 µM), 39.6%; in assay [4] (setting [7]) it was -2%; in assay [4] (setting [8]), 7%; in assay [4] (at 50.0 µM) it was -27.7%. Besides, the growth inhibition in assay [5] (setting [7]) is 8%; in assay [5] (setting [8]), 4%; in assay [5] (at 50.0 µM) it was 8.95%; in assay [6] (setting [7]) it was 25%; in assay [6] (setting [8]), 37%; in assay [6] (at 50.0 µM) it was 20.5%.
Regarding `O=C1C=CC(=O)c2c(O)c(CO)c(CO)c(O)c21`, the growth inhibition was 28% in assay [1] (setting [7]); 95% (active) in assay [1] (setting [8]); 75.4% (active) in assay [1] (at 50.0 µM); 27% in assay [2] (setting [7]); 96% (active) in assay [2] (setting [8]); 84.4% (active) in assay [2] (at 50.0 µM). In addition, the growth inhibition in assay [3] (setting [7]) was 28%; in assay [3] (setting [8]), 94% (active); in assay [3] (at 50.0 µM), 51%; in assay [4] (setting [7]) it was 24%; in assay [4] (setting [8]), 84% (active); in assay [4] (at 50.0 µM), 15.5%. Moreover, the growth inhibition was 40% in assay [5] (setting [7]); 98% (active) in assay [5] (setting [8]); 74.2% (active) in assay [5] (at 50.0 µM); 30% in assay [6] (setting [7]); 96% (active) in assay [6] (setting [8]).
As to `CCCCCCCCCCCC[n+]1ccccc1` (tested in a mixture with another compound), the growth inhibition in assay [1] (setting [7]) was 34%; in assay [1] (setting [8]), 96% (active); in assay [1] (at 50.0 µM), 99.1% (active); in assay [2] (setting [7]), 91% (active); in assay [2] (setting [8]), 96% (active); in assay [2] (at 50.0 µM) it was 99.1% (active). The growth inhibition in assay [3] (setting [7]) was 31%; in assay [3] (setting [8]) it was 97% (active); in assay [3] (at 50.0 µM), 99.1% (active); in assay [4] (setting [7]) it was 18%; in assay [4] (setting [8]), 94% (active); in assay [4] (at 50.0 µM), 98.5% (active). Besides, the growth inhibition in assay [5] (setting [7]) was 88% (active); in assay [5] (setting [8]), 96% (active); in assay [5] (at 50.0 µM), 99.2% (active); in assay [6] (setting [7]) it was 21%; in assay [6] (setting [8]), 95% (active); in assay [6] (at 50.0 µM), 99% (active).
Consider `CCOC(=O)C1=C(C(=O)c2ccccc2)C(c2cccc([N+](=O)[O-])c2)C(C(=O)c2ccccc2)=C(C(=O)OCC)N1`, for which the growth inhibition was -3% in assay [1] (setting [7]); 60% in assay [1] (setting [8]); 56.2% in assay [1] (at 50.0 µM); 5% in assay [2] (setting [7]); 33% in assay [2] (setting [8]); 25.6% in assay [2] (at 50.0 µM). The growth inhibition is 21% in assay [3] (setting [7]); 36% in assay [3] (setting [8]); 25.6% in assay [3] (at 50.0 µM); -9% in assay [4] (setting [7]); 27% in assay [4] (setting [8]); 17% in assay [4] (at 50.0 µM). Besides, the growth inhibition in assay [5] (setting [7]) is -7%; in assay [5] (setting [8]) it was 63%; in assay [5] (at 50.0 µM) it was 38.5%; in assay [6] (setting [7]), -28%; in assay [6] (setting [8]), 42%; in assay [6] (at 50.0 µM), 67.7%.
Consider `C1=C(c2ccccc2)c2ccccc2C1`, for which the growth inhibition was 0% in assay [1] (setting [7]); 29% in assay [1] (setting [8]); 75.2% (active) in assay [1] (at 50.0 µM); -23% in assay [2] (setting [7]); 17% in assay [2] (setting [8]); 63.4% in assay [2] (at 50.0 µM). For the same compound, the growth inhibition in assay [3] (setting [7]) was -13%; in assay [3] (setting [8]) it was 12%; in assay [3] (at 50.0 µM), 48%; in assay [4] (setting [7]) it was 23%; in assay [4] (setting [8]), 19%; in assay [4] (at 50.0 µM), 50%. Moreover, the growth inhibition in assay [5] (setting [7]) was -12%; in assay [5] (setting [8]), 18%; in assay [5] (at 50.0 µM) it was 58.9%; in assay [6] (setting [7]), 5%; in assay [6] (setting [8]), 57%; in assay [6] (at 50.0 µM), 49.9%.
